High-throughput results from PubChem BioAssay.
p53ts 32C kill: qHTS Screen for Compounds that Selectively Target Cancer Cells with p53 Mutations: Cytotoxicity of p53ts Cells at the Permissive Temperature; H1299-p53A138V at 32C, ATP luminescence viability, 24 h; Potency, µM (doses to about 46.1 µM), most hits filed as cytotoxic; 0.93% of 130,000 active; AID 924, 2007; also: nearly all actives have a fitted effect of over 55% in size
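Cells: H1299 p53ts (A138V), 600/well, pre-incubated 16–30 h at 37C. Cpd up to 46 uM, 24 h, 32C. Readout: ATPlite luminescence, 20 min RT. Normalization: DMSO vs tamoxifen 100 uM. AC50 by Hill equation.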
p53ts 39C tox: qHTS Screen for Compounds that Selectively Target Cancer Cells with p53 Mutations: Cytotoxicity of p53ts Cells at the Nonpermissive Temperature; H1299-p53A138V viability at 39C, ATP luminescence, 24 h; Potency, µM (top dose mostly 46.1 µM), hits mostly cytotoxic; 1.5% of 130,000 active; AID 902, 2007; also: nearly all actives have a fitted effect of over 55% in size
HBB splicing: qHTS Assay for Modulators of Hemoglobin Beta Chain Splicing. HBB splicing reporter cell assay, activation; EGFP reporter with mutant IVS2-654 intron; response scale: normalised to 500 nM splice-correcting PNA. Potency, µM (series often up to 46.1 µM), hits mostly activators. 0.06% of 65,000 active
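Compounds were applied for 2 days to HeLa EGFP-654 cells, 500/well in Optimem with 2% FCS. The reporter's EGFP is disrupted by mis-splicing of beta-globin intron IVS2-654. Readout: summed well GFP fluorescence from 488 nm laser scanning; reference was 500 nM antisense […] 654 PNA.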
Imprint erasure: qHTS Assay for Compounds that Induce Erasure of Genomic Imprints. mouse ES Peg3-LacZ reporter, beta-gal luminescence, 40 h. Potency, µM (doses to about 60.7 µM), usual class: activators. 0.02% of 110,000 active
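Readout: BetaGlo luminescence (5 min, room temp) for LacZ from the normally silent maternal Peg3 allele in female Peg3LacZ-Neo ES cells. Cells 300/well, 40 h, 37C, 5% CO2. Data normalized per plate to negative controls.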
Ub-GFP proteasome: Ubiquitin-GFP Assay; Ubiquitin-GFP reporter cells, proteasome inhibition, GFP fluorescence; response scale: untreated = 0%, 10 µM MG-132 = 100%; Potency, µM (titrated, usually from 45.9 µM), hits mostly activators; 67,000 tested, under 10 active; active = well fitted activation curve with a large enough effect, not every such curve was filed as active; inconclusive = small, poorly fitted or top-dose-only effect, or another doubt; inactive = no such curve, though single readings can be large or run the other way
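GFP accumulation read-out: laser plate cytometry counting ubiquitin(G76V)-GFP-expressing U2OS cells after 4 hr compound exposure at 37 °C. Titrations spanned 46 uM to 2.9 nM; 0% = basal, 100% = 10 uM MG-132; concentration-response curves fitted.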
GFP derepression: qHTS Assay for Epigenetic Modulators | Potency, µM (top dose mostly 46.1 µM) | 0.09% of 68,000 active | AID 597, 2007 | mouse C127i GFP locus derepression, cytometry, 30 h
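Derepression screen: silenced CMV-GFP reporter in murine C127i cells, 30 h compound incubation at 37 C, washed cells imaged by laser-scanning cytometer to enumerate GFP-expressing objects of 20 to 120 um.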
A number is an active result; [ ] = another dose, or the depositor's remark. Most compounds without a hit are left out; they make up all but 1.6% or so of the library. Unless noted, calls follow the shape of the dose curve; as a rule, active = well fitted curve in the direction sought with a large enough effect; inconclusive = small, poorly fitted or top-dose-only effect, or another doubt; inactive = no such curve, though single readings can be large; an effect the other way counts as inactive or inconclusive.

How did CC(=O)Nc1cccc(NC(=O)CSc2ncc(-c3ccc(Cl)cc3)n2Cc2ccco2)c1 do in these assays?
p53ts 32C kill: inconclusive; p53ts 39C tox: 13µM; HBB splicing: inactive; Imprint erasure: inactive; Ub-GFP proteasome: inactive; GFP derepression: inactive

What do the screens show for `CCCN(CCC)c1nc(NC2CCN(C(=O)OCC)CC2)nc(OC)n1`?
p53ts 32C kill: inactive; p53ts 39C tox: 20µM; HBB splicing: inactive; Imprint erasure: inactive; Ub-GFP proteasome: inactive; GFP derepression: inactive

How did COc1ccc(CCNc2oc(COc3ccc(Cl)cc3)nc2C#N)cc1OC do in these assays?
p53ts 32C kill: 22µM; p53ts 39C tox: inconclusive; Imprint erasure: inactive[10.9 µM]

What do the screens show for `N#C/C(=C\c1ccc(-c2cccc(Cl)c2)o1)C(=O)Nc1cccc(C(F)(F)F)c1`?
p53ts 32C kill: inactive; p53ts 39C tox: 13µM; Imprint erasure: inactive[10.9 µM]

How did O=C(Nc1cccc(-c2nc3ncccc3o2)c1)c1ccc(-c2cccc(Cl)c2Cl)o1 do in these assays?
p53ts 32C kill: 10µM; p53ts 39C tox: 12.6µM; Imprint erasure: inactive[10.9 µM]

How did c1ccc2nc(-c3nc4ccccc4[nH]3)ccc2c1 do in these assays?
p53ts 32C kill: 3.2µM; p53ts 39C tox: 2µM; HBB splicing: inactive; Imprint erasure: inactive; Ub-GFP proteasome: inactive; GFP derepression: inactive

What do the screens show for `CCc1ccc(NC(=O)CSc2cn(CC(=O)N3CCCC3)c3ccccc23)cc1`?
p53ts 32C kill: inactive; p53ts 39C tox: inactive; Imprint erasure: inactive[10.9 µM]

How did COc1ccc(/C=C/C(=O)Nc2sc(C)c(C)c2C(=O)O)cc1 do in these assays?
p53ts 32C kill: 2.5µM; p53ts 39C tox: inactive; Imprint erasure: inactive[10.9 µM]

What do the screens show for `Cc1cc([N+](=O)[O-])ccc1NC(=O)/C=C/c1cccs1`?
p53ts 39C tox: inactive

Results for Cc1ccc2nc(-c3ccc(NC(=O)C(F)(F)F)cc3)sc2c1 ?
p53ts 32C kill: 3.16µM; p53ts 39C tox: 1.58µM; Imprint erasure: inactive[10.9 µM]

What do the screens show for `CCOC(=O)/C(C#N)=C/c1ccc(-c2ccc(Br)cc2)o1`?
p53ts 32C kill: inactive; p53ts 39C tox: inactive; Imprint erasure: inactive[10.9 µM]

How did Cc1ccc(C(C)C)c(OCC(=O)Nc2cccc(-c3nc4ncccc4o3)c2)c1 do in these assays?
p53ts 32C kill: inconclusive; p53ts 39C tox: 15.8µM; Imprint erasure: inactive[10.9 µM]

What do the screens show for `COc1cccc(CNC(=O)C2CCN(C(=O)N3CCOc4ccc(Cl)cc43)CC2)c1OC`?
p53ts 32C kill: inactive; p53ts 39C tox: inactive; Imprint erasure: inactive[10.9 µM]

Results for CC(Oc1ccc(F)cc1)C(=O)N1CCC(c2nc3ccccc3s2)CC1 (stereo unspecified) ?
p53ts 32C kill: inactive; p53ts 39C tox: inactive; Imprint erasure: inactive[10.9 µM]
